Measured values reported in PubChem BioAssay (Tox21).
Records with an inconclusive call do not appear. A call without a number means that no potency is given here. A structure can be active in one record and inactive in another. Activity calls are given as the source filed them. The call rests on the fitted dose curve; in most records, active means well fitted inhibition curve with a large enough effect in the repeat runs; inconclusive means weak or mixed curves; inactive means flat fitted curve, though single readings scatter.

These compounds were tested against Luciferin 4-monooxygenase (Photinus pyralis) (UniProt P08659) (assay: qHTS assay to identify small molecule inhibitors of firefly luciferase (AID 1224835; further: nearly all actives have a fitted effect of over 25% in size)). Settings: purified P. pyralis luciferase, luminescence inhibition; series mostly up to 115 µM.
Summary of the method: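 Quantitative HTS format; KM concentrations of both substrates. Purified P. pyralis FLuc activity quantified from luminescence images.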
Potency means the concentration at half of the fitted maximal effect.

Luciferin 4-monooxygenase (Photinus pyralis), sequence (P08659 whole entry, looked up): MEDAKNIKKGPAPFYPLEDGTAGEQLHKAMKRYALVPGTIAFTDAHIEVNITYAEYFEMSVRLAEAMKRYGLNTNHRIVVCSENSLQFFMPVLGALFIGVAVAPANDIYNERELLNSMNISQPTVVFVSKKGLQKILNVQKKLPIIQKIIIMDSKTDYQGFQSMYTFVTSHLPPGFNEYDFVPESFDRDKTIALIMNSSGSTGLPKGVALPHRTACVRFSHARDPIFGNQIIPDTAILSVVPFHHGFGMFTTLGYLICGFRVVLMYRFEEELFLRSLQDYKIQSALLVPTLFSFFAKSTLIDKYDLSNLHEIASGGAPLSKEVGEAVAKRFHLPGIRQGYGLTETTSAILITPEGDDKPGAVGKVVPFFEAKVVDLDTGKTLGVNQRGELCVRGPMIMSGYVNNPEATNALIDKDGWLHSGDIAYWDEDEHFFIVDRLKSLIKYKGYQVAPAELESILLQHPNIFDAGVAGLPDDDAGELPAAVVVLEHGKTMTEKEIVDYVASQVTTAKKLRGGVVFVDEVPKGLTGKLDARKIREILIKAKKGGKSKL

| Structure (SMILES) | Potency |
| --- | --- |
| CC(C)(C)NCC(O)c1ccc(O)c(CO)c1 (stereo not drawn) | inactive |
| C[C@]12C[C@H](O)[C@H]3[C@@H](CCC4=CC(=O)CC[C@@]43C)[C@@H]1CC[C@@H]2C(=O)CO | inactive |
| NC(=O)NO | inactive |
| C=C(C)C(N)=O | inactive |
| Cc1cccc(C)c1O | inactive |
| C=CCOC(=O)CC(C)C | inactive |
| O=C(O)CN(CC(=O)O)CC(=O)O | inactive |
| CC(C)CC(C)CC(O)CC(C)C (stereo not drawn) | inactive |
| CCCCNC(=O)NS(=O)(=O)c1ccc(N)cc1 | inactive |
| CCCCCCCCOc1ccc(C(=O)c2ccccc2)c(O)c1 | inactive |
| N[C@@H](Cc1c[nH]c2ccccc12)C(=O)O | inactive |
| C[C@]12CC[C@@H]3c4ccc(O)cc4C[C@@H](CCCCCCCCCS(=O)CCCC(F)(F)C(F)(F)F)[C@H]3[C@@H]1CC[C@@H]2O (stereo partly drawn) | inactive |
| O=c1cc[nH]c(=O)[nH]1 | inactive |
| N[C@@H](Cc1c[nH]c2ccc(O)cc12)C(=O)O | 34.6 µM (active) and inactive |
| CC(=O)c1ccc(S(=O)(=O)NC(=O)NC2CCCCC2)cc1 | inactive |
| CCCCCCCC(=O)OCC(O)CO (stereo not drawn) | inactive |
| OCCCc1ccccc1 | inactive |
| CN/C(=C\[N+](=O)[O-])NCCSCc1ccc(CN(C)C)o1 | inactive |
| CC1(C)O[C@@H]2[C@@H](CO[C@@]3(COS(N)(=O)=O)OC(C)(C)O[C@@H]23)O1 | inactive |
| NC(=O)OCC(COC(N)=O)c1ccccc1 | inactive |
| C=C(C)OC(C)=O | inactive |
| O=C1CCCCCN1 | inactive |
| NC(=O)N1c2ccccc2C=Cc2ccccc21 | inactive |
